# Measurements taken from PubChem BioAssay (NCATS).
# Values joined by “and” are separate entries in the source; they are usually repeats but may differ in a detail not shown here. Identical values can stand only once. Inconclusive results are not listed. Where a call stands in place of a potency, no number is given. Active and inactive are the calls of the source. Unless noted, the call rests on the fitted dose curve. Peptide text beside a SMILES is read from it.
# Tests used:
# [1] = molecular target: Thyroid hormone receptor beta (Homo sapiens) (UniProt P10828); assay: qHTS assay for small molecule agonists of thyroid hormone receptor beta signaling (AID 588545)
# How it was run: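 TR-UAS-bla GripTite HEK 293 cells (2500/well, medium with 2% charcoal/dextran FBS) were treated in agonist mode for 18 h at 37 C, titrated. Beta-lactamase was read by CCF4 ratio after 2 h; normalized to 10 nM T3 (100%) and DMSO, Hill-fitted for EC50 and efficacy.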
# [2] = qHTS assay for small molecule antagonists of retinoid X receptor alpha signaling (AID 588546); conditions: HEK293T RXRa-UAS-bla, beta-lactamase ratio, antagonist mode; measured here: W530 green channel, cytotoxicity proxy;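 further: cells stimulated with 9-cis-retinoic acid as agonist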
# How it was run: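 Beta-lactamase reporter inhibition, read as CCF4 fluorescence ratio (ex 405, em 460/530 nm) after 2 h at RT. HEK293T UAS-bla cells, 2500/well, were stimulated with 9-cis-RA at 500 or 100 nM final alongside test compound for 18 h at 37 C.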
# [3] = molecular target: Thyroid hormone receptor beta (Homo sapiens) (UniProt P10828); assay: qHTS assay for small molecule antagonists of thyroid hormone receptor beta signaling (AID 588547; active means well fitted inhibition curve with a large enough effect in the signal ratio, with a control signal flat, not every such curve was filed as active; the % refers to the signal ratio;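 further: cells stimulated with 0.4 nM T3 agonist during compound exposure; series mostly up to about 77 µM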); conditions: TR-UAS-bla HEK293, beta-lactamase ratio, antagonist mode, 18 h
# How it was run: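 Inhibition of T3-driven (0.4nM final) beta-lactamase reporter activity was measured over 0.59 nM to 92 uM compound after 18 h at 37 C. The cells were GripTite HEK293 TR-UAS-bla in charcoal/dextran-stripped serum, with CCF4 ratio read-out and IC50 from Hill fits.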
# [4] = molecular target: Voltage-gated inwardly rectifying potassium channel KCNH2 (Homo sapiens) (UniProt Q12809); assay: qHTS Assay for Small Molecule Inhibitors of the Human hERG Channel Activity (AID 588834; active means well fitted curve in the direction sought with a large enough effect; an effect the other way counts as inactive or inconclusive;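 further: lower thallium flux fluorescence means stronger hERG block; nearly all actives have a fitted effect of over 50% in size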; further: potency means the concentration at half of the fitted maximal effect)
# How it was run: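 hERG-BacMam U2OS, 2000 cells/well; 0.7X FluxOR loading 1 hr RT dark; cpd ~10 min 37 °C; stim buffer; FDSS fluorescence 2 min @ 1 s; AC50 Hill fit.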
# [5] = S16 Schwann cell viability assay (CellTiter-Glo assay) (AID 624031; active means well fitted curve in the direction sought with a large enough effect; an effect the other way counts as inactive or inconclusive; further: nearly all actives have a fitted effect of over 70% in size; further: potency means the concentration at half of the fitted maximal effect)
# How it was run: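 This viability control uses native rat S16 Schwann cells grown in DMEM plus 10% FBS. After a 24 h compound treatment at 37 °C, CellTiter-Glo luminescence reports ATP content, scaled against DMSO-treated and cell-free wells.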
# [6] = molecular target: Vitamin D3 receptor (Homo sapiens) (UniProt P11473); assay: qHTS assay for small molecule antagonists of vitamin D receptor signaling (AID 588541);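 further: receptor activated by calcitriol during compound treatment; series mostly up to about 77 µM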
# How it was run: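 Antagonist-mode beta-lactamase reporter assay: HEK293T VDR-UAS-bla cells were exposed to titrated compound alongside 1-alpha,25-dihydroxyvitamin D3 at 3 nM final for 16 h. Values were normalized to the 50 nM agonist control and DMSO basal, with IC50 and efficacy from Hill equation fits.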
# [7] = molecular target: Vitamin D3 receptor (Homo sapiens) (UniProt P11473); assay: qHTS assay for small molecule agonists of vitamin D receptor signaling (AID 588543)
# How it was run: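 Reporter cells (HEK293T, VDR-UAS-bla) were seeded in medium with 2% charcoal-stripped serum and incubated 5 h, then compounds in concentration series were added for 16 h at 37 °C. Stimulation was scaled between DMSO basal and 50 nM 1α,25-dihydroxyvitamin D3.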
# [8] = qHTS assay for small molecule agonists of retinoid X receptor alpha signaling (AID 588544); conditions: HEK293T RXRa-UAS-bla, beta-lactamase reporter, 18 h; 530 nm emission
# [9] = molecular target: Retinoic acid receptor RXR-alpha (Homo sapiens) (UniProt P19793); assay: as above
# [10] = molecular target: Luciferin 4-monooxygenase (Photinus pyralis) (UniProt P08659); assay: Biochemical firefly luciferase enzyme assay for NPC (AID 624030; active means well fitted curve in the direction sought with a large enough effect; an effect the other way counts as inactive or inconclusive;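 further: purified P. pyralis luciferase at 10 nM with luciferin and ATP substrate; series mostly up to about 59 µM; nearly all actives have a fitted effect of over 70% in size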)
# How it was run: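 Direct inhibition of firefly luciferase enzyme (10 nM final, 50 mM Tris Acetate) assessed by luminescence within 5 minutes. Percent activity scaled between DMSO and PTC124 positive control, with concentration-effect curves classified by fit quality and response.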
# Voltage-gated inwardly rectifying potassium channel KCNH2 (Homo sapiens), sequence (Q12809 whole entry, looked up): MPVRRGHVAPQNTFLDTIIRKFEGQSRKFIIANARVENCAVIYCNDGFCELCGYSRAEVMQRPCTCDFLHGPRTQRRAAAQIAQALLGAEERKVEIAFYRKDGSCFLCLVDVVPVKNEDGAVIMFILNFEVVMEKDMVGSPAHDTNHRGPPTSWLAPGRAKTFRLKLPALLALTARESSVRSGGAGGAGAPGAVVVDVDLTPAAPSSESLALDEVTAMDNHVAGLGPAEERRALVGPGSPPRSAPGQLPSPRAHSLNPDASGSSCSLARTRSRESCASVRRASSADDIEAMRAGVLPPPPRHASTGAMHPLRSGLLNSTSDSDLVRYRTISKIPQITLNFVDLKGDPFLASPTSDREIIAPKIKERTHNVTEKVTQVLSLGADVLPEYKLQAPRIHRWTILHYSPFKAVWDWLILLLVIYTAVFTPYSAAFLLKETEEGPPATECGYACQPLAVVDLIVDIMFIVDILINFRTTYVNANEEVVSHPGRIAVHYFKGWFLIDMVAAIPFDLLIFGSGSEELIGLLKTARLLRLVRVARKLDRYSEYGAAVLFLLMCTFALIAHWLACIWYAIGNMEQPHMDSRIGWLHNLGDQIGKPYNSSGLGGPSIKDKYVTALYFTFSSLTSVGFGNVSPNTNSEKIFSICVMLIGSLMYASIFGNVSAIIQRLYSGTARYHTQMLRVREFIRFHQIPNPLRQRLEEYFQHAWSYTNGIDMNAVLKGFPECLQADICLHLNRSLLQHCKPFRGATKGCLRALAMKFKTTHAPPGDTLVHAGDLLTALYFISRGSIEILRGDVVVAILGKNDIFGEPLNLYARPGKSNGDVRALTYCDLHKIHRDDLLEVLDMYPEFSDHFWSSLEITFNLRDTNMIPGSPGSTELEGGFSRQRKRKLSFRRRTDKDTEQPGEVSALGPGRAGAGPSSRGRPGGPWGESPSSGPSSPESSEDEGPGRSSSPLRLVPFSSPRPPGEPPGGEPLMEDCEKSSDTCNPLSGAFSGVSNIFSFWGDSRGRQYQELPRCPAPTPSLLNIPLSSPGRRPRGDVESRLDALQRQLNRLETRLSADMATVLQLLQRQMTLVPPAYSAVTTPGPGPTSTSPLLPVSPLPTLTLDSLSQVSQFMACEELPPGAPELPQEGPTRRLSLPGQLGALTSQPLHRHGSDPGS
# Retinoic acid receptor RXR-alpha (Homo sapiens), sequence (P19793 whole entry, looked up): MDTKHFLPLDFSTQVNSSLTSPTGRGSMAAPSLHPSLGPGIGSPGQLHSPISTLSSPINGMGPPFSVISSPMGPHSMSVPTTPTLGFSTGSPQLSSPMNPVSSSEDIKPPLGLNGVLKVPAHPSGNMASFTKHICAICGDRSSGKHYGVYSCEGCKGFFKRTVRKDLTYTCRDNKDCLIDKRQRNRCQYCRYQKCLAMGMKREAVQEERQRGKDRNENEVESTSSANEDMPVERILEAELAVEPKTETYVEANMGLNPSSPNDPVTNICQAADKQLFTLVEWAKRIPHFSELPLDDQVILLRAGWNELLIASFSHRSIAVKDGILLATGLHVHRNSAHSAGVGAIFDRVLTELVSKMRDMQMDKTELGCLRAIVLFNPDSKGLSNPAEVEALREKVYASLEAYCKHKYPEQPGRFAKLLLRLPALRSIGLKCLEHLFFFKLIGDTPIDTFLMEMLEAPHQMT
# Vitamin D3 receptor (Homo sapiens), sequence (P11473 whole entry, looked up): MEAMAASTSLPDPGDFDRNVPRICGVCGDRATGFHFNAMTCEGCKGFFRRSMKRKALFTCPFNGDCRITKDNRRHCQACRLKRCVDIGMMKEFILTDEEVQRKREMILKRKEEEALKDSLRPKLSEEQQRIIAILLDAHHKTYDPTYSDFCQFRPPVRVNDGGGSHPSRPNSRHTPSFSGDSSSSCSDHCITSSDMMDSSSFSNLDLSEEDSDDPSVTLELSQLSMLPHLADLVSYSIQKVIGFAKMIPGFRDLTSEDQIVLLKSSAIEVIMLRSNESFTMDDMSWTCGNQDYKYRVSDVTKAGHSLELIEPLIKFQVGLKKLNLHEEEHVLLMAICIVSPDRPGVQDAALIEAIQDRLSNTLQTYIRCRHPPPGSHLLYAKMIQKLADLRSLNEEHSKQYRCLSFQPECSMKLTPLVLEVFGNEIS
# Luciferin 4-monooxygenase (Photinus pyralis), sequence (P08659 whole entry, looked up): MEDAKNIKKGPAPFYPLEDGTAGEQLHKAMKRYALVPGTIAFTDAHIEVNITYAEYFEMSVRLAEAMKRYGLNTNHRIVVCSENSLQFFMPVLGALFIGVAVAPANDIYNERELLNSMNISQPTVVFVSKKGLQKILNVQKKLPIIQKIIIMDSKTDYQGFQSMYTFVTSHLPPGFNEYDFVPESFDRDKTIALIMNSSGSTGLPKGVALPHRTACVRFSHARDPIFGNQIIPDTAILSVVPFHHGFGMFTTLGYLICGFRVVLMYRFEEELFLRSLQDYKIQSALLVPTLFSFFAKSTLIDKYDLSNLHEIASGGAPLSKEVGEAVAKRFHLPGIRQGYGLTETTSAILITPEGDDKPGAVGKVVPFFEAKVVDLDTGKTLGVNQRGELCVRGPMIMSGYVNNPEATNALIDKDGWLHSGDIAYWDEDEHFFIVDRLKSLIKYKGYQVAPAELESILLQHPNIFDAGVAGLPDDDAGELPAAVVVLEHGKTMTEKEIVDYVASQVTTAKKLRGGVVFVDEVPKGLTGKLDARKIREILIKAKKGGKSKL
# Thyroid hormone receptor beta (Homo sapiens), sequence (P10828 whole entry, looked up): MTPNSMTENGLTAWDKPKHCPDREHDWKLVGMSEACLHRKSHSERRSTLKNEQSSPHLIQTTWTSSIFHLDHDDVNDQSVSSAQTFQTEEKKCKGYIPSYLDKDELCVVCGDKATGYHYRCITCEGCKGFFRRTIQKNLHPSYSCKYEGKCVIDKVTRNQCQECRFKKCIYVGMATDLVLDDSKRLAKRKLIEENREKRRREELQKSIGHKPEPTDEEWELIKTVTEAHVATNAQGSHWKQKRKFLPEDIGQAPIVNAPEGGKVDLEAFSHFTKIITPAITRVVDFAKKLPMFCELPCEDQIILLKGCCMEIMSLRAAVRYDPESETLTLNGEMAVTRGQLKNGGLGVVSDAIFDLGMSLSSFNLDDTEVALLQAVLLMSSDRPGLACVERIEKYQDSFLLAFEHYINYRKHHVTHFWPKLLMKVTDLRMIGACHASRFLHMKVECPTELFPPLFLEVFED
compound,measurement,setting,value
CN(C)c1ccc2nc3ccc(=[N+](C)C)cc-3sc2c1,outcome,[1],inactive
same,max response,[2],-22.9%
same,activity change % (negative = inhibition),[3],20.5% (inactive)
same,Potency,[4],inactive
same,Potency,[5],4.05 µM (active)
O=c1ccc2ccc(O)c(O)c2o1,Potency,[4],inactive
COc1cc(OC)c(C(=O)CCCN2CCCC2)c(OC)c1,outcome,[6],inactive
same,outcome,[7],inactive
same,max response,[8],3.94%
same,outcome,[9],inactive
same,outcome,[1],inactive
same,max response,[2],-15.1%
same,Potency,[4],inactive
same,Potency,[10],inactive
same,Potency,[5],inactive
CCN(CC)C(=S)SSC(=S)N(CC)CC,outcome,[1],inactive
same,activity change % (negative = inhibition),[3],-7.17% (inactive)
O=Nc1c(-c2c(O)[nH]c3cc(Br)ccc23)[nH]c2ccccc12,Potency,[4],11.2 µM (active)
N[C@@H](Cc1cc(I)c(Oc2cc(I)c(O)c(I)c2)c(I)c1)C(=O)O,outcome,[6],inactive
same,outcome,[7],inactive
same,max response,[8],-7.79%
same,outcome,[9],inactive
same,Potency,[4],inactive
same,Potency,[10],inactive
Cc1ccc(C)c(OCCCC(C)(C)C(=O)O)c1,max response,[8],26.9% and -2.09%
same,outcome,[9],inactive
same,outcome,[1],inactive
same,max response,[2],4.23% and -4.48%
same,activity change % (negative = inhibition),[3],-13.4% (inactive) and -13.2% (inactive)
same,Potency,[4],inactive
same,Potency,[10],inactive
Nc1nc(Cl)nc2c1ncn2[C@H]1C[C@H](O)[C@@H](CO)O1,outcome,[6],inactive
same,outcome,[7],inactive
same,outcome,[1],inactive
same,max response,[2],5.76%
same,activity change % (negative = inhibition),[3],-1.32% (inactive)
same,Potency,[4],inactive
NS(=O)(=O)c1cc(C(=O)O)c(NCc2ccco2)cc1Cl,outcome,[6],inactive
same,outcome,[7],inactive
same,outcome,[1],inactive
same,activity change % (negative = inhibition),[3],-7.01% (inactive) and -13.6% (inactive)
same,Potency,[10],inactive
same,Potency,[5],inactive
CNC[C@H](O)c1ccc(O)c(O)c1,outcome,[6],inactive
same,outcome,[7],inactive
same,max response,[8],-11.1%
same,outcome,[9],inactive
same,outcome,[1],inactive
same,max response,[2],-9.39%
same,Potency,[4],inactive
same,Potency,[10],inactive
O=C1c2c(O)cc(O)cc2OC(c2ccc(O)c(O)c2)C1O (centres undefined),Potency,[4],inactive
CCCCC(CC)COC(=O)C(C#N)=C(c1ccccc1)c1ccccc1 (centres undefined),outcome,[6],inactive
same,outcome,[7],inactive
same,max response,[2],-18.7%
same,activity change % (negative = inhibition),[3],-9.58% (inactive)
same,Potency,[4],inactive
same,Potency,[10],inactive
NC(=NCc1ccccc1)NC(=O)c1nc(Cl)c(N)nc1N,Potency,[4],5.62 µM (active)
O=c1c(O)c(-c2ccc(O)cc2O)oc2cc(O)cc(O)c12,outcome,[6],inactive
same,outcome,[7],inactive
same,outcome,[1],inactive
same,Potency,[4],3.16 µM (active)
COC(=O)[C@H](Cc1ccccc1)NC(=O)[C@@H](N)CC(=O)O (H-Asp-Phe-OMe),max response,[8],3.6% and 1.05%
same,outcome,[9],inactive
same,outcome,[1],inactive
same,max response,[2],2.63% and 8.92%
same,activity change % (negative = inhibition),[3],6.56% (inactive) and 1.22% (inactive)
same,Potency,[4],inactive
same,Potency,[10],inactive
Cc1ccc(S(=O)(=O)NC(=O)NN2CC3CCCC3C2)cc1 (centres undefined),Potency,[4],inactive
CCCc1cc(=O)[nH]c(=S)[nH]1,max response,[8],3.33% and 11.8%
same,outcome,[9],inactive
same,outcome,[1],inactive
same,max response,[2],2.58% and 1.92%
same,activity change % (negative = inhibition),[3],8.46% (inactive)
same,Potency,[4],inactive
same,Potency,[10],inactive
same,Potency,[5],inactive
COc1c2occc2cc2ccc(=O)oc12,outcome,[6],inactive
same,outcome,[7],inactive
same,max response,[8],-1.38%
same,outcome,[9],inactive
same,outcome,[1],inactive
same,max response,[2],0.567% and -6.27%
same,activity change % (negative = inhibition),[3],4.14% (inactive) and -14.9% (inactive)
same,Potency,[4],inactive
same,Potency,[10],inactive
same,Potency,[5],inactive
O=C1NC(=O)C(c2ccccc2[N+](=O)[O-])=C1Nc1ccc(O)c(Cl)c1,Potency,[4],inactive
CS(=O)(=O)OCCCCOS(C)(=O)=O,outcome,[6],inactive
same,outcome,[7],inactive
same,max response,[8],-9.47% and 11.7%
same,outcome,[9],inactive
same,max response,[2],2.17% and -2.42%
same,Potency,[4],inactive
same,Potency,[10],inactive
same,Potency,[5],inactive
NCCCCNCCCN,Potency,[4],inactive
Cc1cc(O)c2c(c1)C(=O)c1cc(O)cc(O)c1C2=O,outcome,[1],inactive
same,max response,[2],1.07%
same,activity change % (negative = inhibition),[3],-22% (inactive)
Cc1c(OCC(F)(F)F)ccnc1CS(=O)c1nc2ccccc2[nH]1 (centres undefined),Potency,[4],inactive
same,Potency,[10],inactive
CN(C)c1ccc(O)c2c1C[C@H]1C[C@H]3[C@H](N(C)C)C(=O)C(C(N)=O)=C(O)[C@@]3(O)C(=O)C1=C2O,Potency,[4],inactive
same,Potency,[10],inactive
CCCCN(CCCC)CCC(O)c1cc2c(Cl)cc(Cl)cc2c2cc(C(F)(F)F)ccc12 (centres undefined),Potency,[4],0.398 µM (active)
same,Potency,[10],inactive
